For experiment [1], the target named is T1, Ephrin type-B receptor 1 (Homo sapiens) (UniProt P54762).
T1 sequence (whole entry): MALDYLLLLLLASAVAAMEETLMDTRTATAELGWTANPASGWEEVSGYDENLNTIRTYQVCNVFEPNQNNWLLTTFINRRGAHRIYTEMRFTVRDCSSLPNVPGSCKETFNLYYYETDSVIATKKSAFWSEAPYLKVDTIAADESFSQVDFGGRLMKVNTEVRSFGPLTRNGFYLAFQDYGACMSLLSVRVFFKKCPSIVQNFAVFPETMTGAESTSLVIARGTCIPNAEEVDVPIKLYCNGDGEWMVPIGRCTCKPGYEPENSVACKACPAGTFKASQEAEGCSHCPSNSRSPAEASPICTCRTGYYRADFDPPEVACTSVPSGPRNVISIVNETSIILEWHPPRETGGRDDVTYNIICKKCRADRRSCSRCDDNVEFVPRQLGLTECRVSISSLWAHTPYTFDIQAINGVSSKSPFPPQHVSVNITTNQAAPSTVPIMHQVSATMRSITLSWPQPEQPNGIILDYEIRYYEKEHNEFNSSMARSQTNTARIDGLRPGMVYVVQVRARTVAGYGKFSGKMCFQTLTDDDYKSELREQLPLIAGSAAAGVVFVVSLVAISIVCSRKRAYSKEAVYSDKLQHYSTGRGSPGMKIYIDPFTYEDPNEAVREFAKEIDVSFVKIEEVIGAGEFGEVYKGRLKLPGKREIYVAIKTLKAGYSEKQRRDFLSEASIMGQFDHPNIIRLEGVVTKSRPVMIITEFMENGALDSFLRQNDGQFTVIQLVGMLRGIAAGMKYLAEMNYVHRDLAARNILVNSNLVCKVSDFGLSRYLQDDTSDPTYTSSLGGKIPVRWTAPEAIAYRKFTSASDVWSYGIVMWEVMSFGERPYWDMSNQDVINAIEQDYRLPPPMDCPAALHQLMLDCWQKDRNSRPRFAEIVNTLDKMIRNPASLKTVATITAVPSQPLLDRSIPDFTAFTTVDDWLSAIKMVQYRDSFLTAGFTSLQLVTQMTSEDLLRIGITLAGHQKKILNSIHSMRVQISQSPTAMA
To be noted: at 10 µM.

In experiment [2] the target is T2, Ephrin type-B receptor 2 (Homo sapiens) (UniProt P29323).
T2 sequence (whole entry): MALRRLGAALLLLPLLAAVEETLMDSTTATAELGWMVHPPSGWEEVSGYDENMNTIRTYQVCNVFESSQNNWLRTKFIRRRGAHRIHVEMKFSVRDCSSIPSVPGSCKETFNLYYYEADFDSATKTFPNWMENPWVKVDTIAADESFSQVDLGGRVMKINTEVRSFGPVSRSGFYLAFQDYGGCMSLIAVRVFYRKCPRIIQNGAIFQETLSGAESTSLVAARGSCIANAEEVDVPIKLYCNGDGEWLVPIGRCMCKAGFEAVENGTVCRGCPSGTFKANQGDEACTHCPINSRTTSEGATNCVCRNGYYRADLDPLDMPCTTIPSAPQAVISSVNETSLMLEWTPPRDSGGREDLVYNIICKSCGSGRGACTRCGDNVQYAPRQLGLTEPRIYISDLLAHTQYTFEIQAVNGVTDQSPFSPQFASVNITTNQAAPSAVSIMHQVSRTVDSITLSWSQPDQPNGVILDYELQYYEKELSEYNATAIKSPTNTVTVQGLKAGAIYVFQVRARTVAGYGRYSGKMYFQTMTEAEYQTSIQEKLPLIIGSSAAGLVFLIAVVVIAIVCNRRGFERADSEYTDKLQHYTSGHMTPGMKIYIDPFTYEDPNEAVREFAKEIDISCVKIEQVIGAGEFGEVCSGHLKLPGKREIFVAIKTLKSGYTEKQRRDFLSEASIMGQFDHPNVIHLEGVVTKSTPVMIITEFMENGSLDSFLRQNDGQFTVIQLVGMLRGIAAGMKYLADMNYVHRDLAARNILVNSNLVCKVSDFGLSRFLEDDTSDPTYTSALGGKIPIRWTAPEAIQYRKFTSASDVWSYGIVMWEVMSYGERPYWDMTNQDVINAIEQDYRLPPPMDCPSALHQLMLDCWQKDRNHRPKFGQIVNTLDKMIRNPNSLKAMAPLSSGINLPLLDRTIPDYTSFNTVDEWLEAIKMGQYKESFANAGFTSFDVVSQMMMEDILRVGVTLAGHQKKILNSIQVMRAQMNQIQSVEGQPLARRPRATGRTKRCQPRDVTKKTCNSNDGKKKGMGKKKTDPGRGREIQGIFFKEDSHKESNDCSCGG
To be noted: at 1 µM.

In experiment [3] the target is T2, Ephrin type-B receptor 2 (Homo sapiens). The settings on record: at 10 µM.
For experiment [4], the target named is T3, Ephrin type-B receptor 3 (Homo sapiens) (UniProt P54753).
T3 sequence (whole entry): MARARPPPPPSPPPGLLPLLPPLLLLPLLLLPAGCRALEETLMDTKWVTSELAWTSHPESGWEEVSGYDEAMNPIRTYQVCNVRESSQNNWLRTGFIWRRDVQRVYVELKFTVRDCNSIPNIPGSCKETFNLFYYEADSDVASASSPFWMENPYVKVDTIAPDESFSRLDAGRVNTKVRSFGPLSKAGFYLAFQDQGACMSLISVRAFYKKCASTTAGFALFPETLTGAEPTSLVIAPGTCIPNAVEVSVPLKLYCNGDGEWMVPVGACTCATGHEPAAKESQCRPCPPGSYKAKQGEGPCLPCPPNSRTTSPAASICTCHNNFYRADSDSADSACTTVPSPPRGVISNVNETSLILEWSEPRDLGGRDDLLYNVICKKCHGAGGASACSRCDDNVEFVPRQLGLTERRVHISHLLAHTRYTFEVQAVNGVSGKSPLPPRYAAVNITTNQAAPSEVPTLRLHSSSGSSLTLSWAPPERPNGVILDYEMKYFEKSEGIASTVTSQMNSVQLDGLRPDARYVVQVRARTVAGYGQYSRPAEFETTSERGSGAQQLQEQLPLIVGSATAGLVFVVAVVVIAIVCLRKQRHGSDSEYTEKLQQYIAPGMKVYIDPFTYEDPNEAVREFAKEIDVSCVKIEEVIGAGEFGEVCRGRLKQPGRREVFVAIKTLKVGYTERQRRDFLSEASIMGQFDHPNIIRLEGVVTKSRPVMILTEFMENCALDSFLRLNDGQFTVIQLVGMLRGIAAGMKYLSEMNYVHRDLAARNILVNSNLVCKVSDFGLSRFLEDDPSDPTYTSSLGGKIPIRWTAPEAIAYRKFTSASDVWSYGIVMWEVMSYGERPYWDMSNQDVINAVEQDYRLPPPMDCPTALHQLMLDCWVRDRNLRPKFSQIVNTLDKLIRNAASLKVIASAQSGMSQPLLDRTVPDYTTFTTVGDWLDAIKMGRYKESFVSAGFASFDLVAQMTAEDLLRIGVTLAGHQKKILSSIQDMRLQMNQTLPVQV
The settings on record: at 1 µM.

The target of experiment [5] is T3, Ephrin type-B receptor 3 (Homo sapiens). The settings on record: at 10 µM.
Experiment [6] deals with T4, Ephrin type-B receptor 4 (Homo sapiens) (UniProt P54760).
T4 sequence (whole entry): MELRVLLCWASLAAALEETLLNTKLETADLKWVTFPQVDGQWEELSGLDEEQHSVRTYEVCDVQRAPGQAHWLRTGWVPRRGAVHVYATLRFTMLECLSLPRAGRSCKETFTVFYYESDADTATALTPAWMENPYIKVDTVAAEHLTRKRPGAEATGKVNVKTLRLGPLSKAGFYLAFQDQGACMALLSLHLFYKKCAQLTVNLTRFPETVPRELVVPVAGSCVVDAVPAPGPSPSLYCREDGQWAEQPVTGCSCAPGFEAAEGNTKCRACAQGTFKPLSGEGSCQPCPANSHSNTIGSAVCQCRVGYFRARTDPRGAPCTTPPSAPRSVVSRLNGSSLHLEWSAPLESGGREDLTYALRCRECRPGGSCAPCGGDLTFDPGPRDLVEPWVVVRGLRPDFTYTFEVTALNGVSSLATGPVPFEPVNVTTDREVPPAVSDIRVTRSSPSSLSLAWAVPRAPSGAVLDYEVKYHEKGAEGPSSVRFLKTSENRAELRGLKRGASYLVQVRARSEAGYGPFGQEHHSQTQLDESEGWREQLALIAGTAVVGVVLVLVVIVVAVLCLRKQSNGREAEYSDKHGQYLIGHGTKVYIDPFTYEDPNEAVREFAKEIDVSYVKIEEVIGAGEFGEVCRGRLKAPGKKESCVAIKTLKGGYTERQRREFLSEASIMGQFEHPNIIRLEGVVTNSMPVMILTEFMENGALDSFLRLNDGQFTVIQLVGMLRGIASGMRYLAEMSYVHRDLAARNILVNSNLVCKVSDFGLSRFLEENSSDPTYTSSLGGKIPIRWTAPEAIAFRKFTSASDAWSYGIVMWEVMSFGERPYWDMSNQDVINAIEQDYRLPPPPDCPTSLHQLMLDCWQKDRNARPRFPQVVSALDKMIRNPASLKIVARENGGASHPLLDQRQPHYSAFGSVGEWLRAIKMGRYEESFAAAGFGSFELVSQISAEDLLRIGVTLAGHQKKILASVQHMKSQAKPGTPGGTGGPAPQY
To be noted: at 1 µM.

Experiment [7] concerns the target T4, Ephrin type-B receptor 4 (Homo sapiens). To be noted: at 10 µM.
Experiment [8] deals with Receptor tyrosine-protein kinase erbB-4 (Homo sapiens) (UniProt Q15303). To be noted: at 1 µM.
Sequence of Receptor tyrosine-protein kinase erbB-4 (Homo sapiens) (Q15303 whole entry): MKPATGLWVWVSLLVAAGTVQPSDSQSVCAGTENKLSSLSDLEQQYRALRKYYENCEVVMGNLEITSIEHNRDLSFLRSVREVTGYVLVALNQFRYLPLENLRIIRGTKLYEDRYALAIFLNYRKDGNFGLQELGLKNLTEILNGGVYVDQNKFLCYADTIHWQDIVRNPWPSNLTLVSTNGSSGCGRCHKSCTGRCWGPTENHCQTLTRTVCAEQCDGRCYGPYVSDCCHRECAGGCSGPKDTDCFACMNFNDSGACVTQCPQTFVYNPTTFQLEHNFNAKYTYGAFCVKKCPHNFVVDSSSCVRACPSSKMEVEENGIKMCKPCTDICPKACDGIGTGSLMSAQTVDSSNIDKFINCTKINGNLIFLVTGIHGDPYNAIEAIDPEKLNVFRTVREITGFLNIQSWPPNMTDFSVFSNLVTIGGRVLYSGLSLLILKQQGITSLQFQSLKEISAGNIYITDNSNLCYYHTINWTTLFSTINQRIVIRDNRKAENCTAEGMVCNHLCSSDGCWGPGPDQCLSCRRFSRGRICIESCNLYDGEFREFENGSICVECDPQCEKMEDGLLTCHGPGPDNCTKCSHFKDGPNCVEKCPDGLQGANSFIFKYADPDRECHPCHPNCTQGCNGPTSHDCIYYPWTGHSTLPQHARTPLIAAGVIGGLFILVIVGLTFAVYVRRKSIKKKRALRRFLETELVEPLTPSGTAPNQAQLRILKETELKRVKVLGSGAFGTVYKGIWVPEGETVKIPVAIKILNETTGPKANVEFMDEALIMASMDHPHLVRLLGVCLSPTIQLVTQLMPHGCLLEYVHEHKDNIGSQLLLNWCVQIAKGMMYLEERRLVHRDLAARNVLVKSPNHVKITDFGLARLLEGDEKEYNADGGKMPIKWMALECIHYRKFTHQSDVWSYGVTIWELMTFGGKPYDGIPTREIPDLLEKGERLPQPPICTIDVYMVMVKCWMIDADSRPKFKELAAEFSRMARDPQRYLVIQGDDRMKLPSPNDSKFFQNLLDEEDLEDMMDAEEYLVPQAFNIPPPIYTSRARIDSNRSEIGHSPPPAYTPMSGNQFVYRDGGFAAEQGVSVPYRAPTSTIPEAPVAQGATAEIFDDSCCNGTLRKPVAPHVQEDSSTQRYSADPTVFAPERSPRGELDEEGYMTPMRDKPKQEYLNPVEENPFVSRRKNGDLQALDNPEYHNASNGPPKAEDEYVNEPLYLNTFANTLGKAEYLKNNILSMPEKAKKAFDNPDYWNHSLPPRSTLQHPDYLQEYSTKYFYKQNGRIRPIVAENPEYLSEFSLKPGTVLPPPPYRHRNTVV
For experiment [9] the target is unchanged. The settings on record: at 10 µM.
Experiment [10] deals with Focal adhesion kinase 1 (Homo sapiens) (UniProt Q05397). The settings on record: at 1 µM.
Sequence of Focal adhesion kinase 1 (Homo sapiens) (Q05397 2-1052 limits assumed): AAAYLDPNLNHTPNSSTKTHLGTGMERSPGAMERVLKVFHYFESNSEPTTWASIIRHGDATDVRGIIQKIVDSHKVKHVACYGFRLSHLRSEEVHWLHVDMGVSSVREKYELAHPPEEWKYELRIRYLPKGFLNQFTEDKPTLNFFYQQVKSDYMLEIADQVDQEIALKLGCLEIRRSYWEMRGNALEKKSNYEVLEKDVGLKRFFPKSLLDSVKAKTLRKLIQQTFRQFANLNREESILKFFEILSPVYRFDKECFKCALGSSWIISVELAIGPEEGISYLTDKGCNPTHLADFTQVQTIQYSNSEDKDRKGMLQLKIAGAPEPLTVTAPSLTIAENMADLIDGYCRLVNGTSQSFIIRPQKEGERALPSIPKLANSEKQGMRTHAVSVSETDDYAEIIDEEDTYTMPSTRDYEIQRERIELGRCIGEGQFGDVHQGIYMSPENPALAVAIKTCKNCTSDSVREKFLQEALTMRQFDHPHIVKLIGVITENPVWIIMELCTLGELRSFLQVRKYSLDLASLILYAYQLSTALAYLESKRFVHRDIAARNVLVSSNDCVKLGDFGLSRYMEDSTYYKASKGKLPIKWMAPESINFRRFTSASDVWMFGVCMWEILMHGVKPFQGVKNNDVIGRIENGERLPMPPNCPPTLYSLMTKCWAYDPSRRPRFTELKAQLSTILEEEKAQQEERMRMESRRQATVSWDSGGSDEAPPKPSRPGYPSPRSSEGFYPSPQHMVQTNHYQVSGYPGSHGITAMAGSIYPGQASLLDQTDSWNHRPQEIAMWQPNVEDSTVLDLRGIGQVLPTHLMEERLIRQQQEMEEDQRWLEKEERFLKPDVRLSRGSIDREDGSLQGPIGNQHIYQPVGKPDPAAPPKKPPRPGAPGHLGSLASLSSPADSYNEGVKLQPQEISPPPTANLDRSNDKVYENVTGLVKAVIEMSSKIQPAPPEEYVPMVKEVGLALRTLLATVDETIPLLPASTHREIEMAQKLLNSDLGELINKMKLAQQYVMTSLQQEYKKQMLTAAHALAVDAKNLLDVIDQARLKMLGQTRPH

Our source for the residual activity values is ChEMBL document CHEMBL2218924, “A broad activity screen in support of a chemogenomic map for kinase signalling research and drug discovery” (Biochem J, 2013).

As a reminder, the residual activity is the signal under treatment as a percentage of the control signal.

On to `Oc1ccc(-c2nc(-c3ccc(F)cc3)c(-c3ccncc3)[nH]2)cc1`, for which the residual activity in experiment [1] is 53%; in [2], 94%; in [3], 43%; in experiment [4] it was 95% (inactive); in experiment [5], 117%; in experiment [6], 103%. Moreover, the residual activity in experiment [7] amounted to 41%; in experiment [8], 114%; in [9], 72%; in experiment [10], 117%.
